Molecules are shown by their SMILES. Measured potencies and affinities stand elsewhere. The source made the active and inactive calls. How the calls were made is not given here.

Results on 31 compounds are retold here after PubChem BioAssay AID743150 (Broad Institute, 2013).

The assay can be described thus: cytotoxicity in OVCAR4 cells, dose response, cytotoxicity control for PAX8 inhibitor project, cell-based, plate reader, dry powder, SA11 (AID 743150). To be noted: series mostly up to 35 µM.
Take `O=C(Nc1ccc(OCC(F)(F)C(F)F)c(C(F)(F)F)c1)c1ccccc1O`: the compound was classed as inactive.

`COc1ccccc1C#Cc1ccc([C@@H]2[C@@H](C#N)N(C(=O)C3CCCCC3)[C@H]2CO)cc1`: the compound was classed as inactive. For the compound `CCCC#Cc1ccc([C@@H]2[C@H](C#N)N(S(=O)(=O)c3cccc(F)c3)[C@H]2CO)cc1`, the compound was classed as inactive. Regarding `C[C@H]1CN([C@@H](C)CO)C(=O)CCCn2nncc2CO[C@@H]1CN(C)C(=O)Nc1ccc(-c2cccs2)cc1`, the compound was called inactive. For `Cc1ccc(S(=O)(=O)Nc2ccc3c(c2)C(=O)N([C@@H](C)CO)C[C@H](C)[C@@H](CN(C)C(=O)Nc2cccc4ccccc24)OCCCC[C@@H](C)O3)cc1`, the compound was called inactive. Regarding `CCCC#Cc1ccc([C@H]2[C@@H](C#N)N(C(=O)C3CCCCC3)[C@H]2CO)cc1`, the call was inactive. As to `COc1ccc(S(=O)(=O)Nc2ccc3c(c2)CC(=O)N([C@@H](C)CO)C[C@@H](C)[C@@H](CN(C)Cc2ccc(-c4ccccc4)cc2)O3)cc1`, the compound was called inactive.

`COc1cccc(C#Cc2ccc([C@@H]3[C@@H](C#N)N(C(=O)C4CCCCC4)[C@@H]3CO)cc2)c1`: the outcome was inactive. On to `C[C@H](CO)N1C[C@H](C)[C@H](CN(C)C(=O)Nc2ccc(-c3cccs3)cc2)OCc2cnnn2CCCC1=O`, for which the call was inactive.

Regarding `O=C1/C(=C/c2cccc(Br)c2)SC(=S)N1CCC(=O)N(CCO)c1ccccc1`, the call was inactive. For `O=C(/C=C/c1ccccc1)Nc1cccc(C(=O)O)c1`, the outcome was inactive.

Regarding `N#C[C@H]1[C@H](c2ccc(C#CC3CCCC3)cc2)[C@@H](CO)N1C(=O)Nc1ccc(F)cc1`, the compound was classed as inactive. As to `COc1ccc(S(=O)(=O)N2CCCCN3[C@H](CO)[C@H](c4ccc(C#CC(C)C)cc4)[C@H]3C2)cc1`, the result was inactive. In the case of `C[C@H](CO)N1C[C@H](C)[C@@H](CN(C)Cc2ccc(C(F)(F)F)cc2)Oc2ccc(NS(=O)(=O)c3ccccc3)cc2CC1=O` it was “inactive”; in that of `O=C(C[C@@H]1C[C@H]2c3cc(NS(=O)(=O)c4ccc(F)cc4)ccc3O[C@H]2[C@H](CO)O1)NCc1ccc(Cl)cc1`, “inactive”. In the case of `N#C[C@@H]1[C@@H](c2ccc(-c3ccccc3F)cc2)[C@@H](CO)N1C(=O)C1CCC1`, the outcome was inactive. As for `O=C(C[C@H]1CC[C@H]2[C@@H](COC[C@@H](O)CN2S(=O)(=O)c2cccc(Cl)c2)O1)Nc1ccc(-c2ccccc2)cc1`, the call was inactive. As for `O=C1/C(=C/c2ccccc2)SC(=S)N1CC(=O)N1CCCCC1c1cccnc1` (stereo unspecified), the outcome was inactive. In the case of `CCc1ccc(/C=C2\SC(=S)N(CCCC(=O)N(CCO)c3ccccc3)C2=O)cc1` it was “inactive”. As for `CCCn1c(C)cc(C(=O)CN2C(=O)c3ccccc3S2(=O)=O)c1C`, the result was inactive. `C[C@@H]1CN([C@@H](C)CO)S(=O)(=O)c2ccc(C#Cc3ccncc3)cc2O[C@H]1CN(C)C(=O)Nc1ccc2c(c1)OCO2`: the compound was classed as inactive. The same measure for `C[C@H](CO)N1C[C@H](C)[C@@H](CN(C)Cc2ccc(-c3ccccc3)cc2)Oc2ccc(NC(=O)C3CC3)cc2CC1=O`: “inactive”.

Regarding `O=C(N1CCCCC1)[C@@]1(CCS(=O)(=O)c2ccccc2)N=C(c2ccc(OCCCO)cc2)O[C@H]1c1ccccc1`, the compound was classed as inactive.

As for `N#C[C@H]1N[C@H](CO)[C@@H]1c1ccc(C#Cc2ccccc2F)cc1`, the result was inactive.

Turning to `COC(=O)[C@@]1(CCS(=O)(=O)c2ccccc2)N=C(c2ccc(OCCCO)cc2)O[C@H]1c1ccccc1`, the result was inactive. For the compound `C[C@H](CO)N1C[C@H](C)[C@@H](CN(C)S(=O)(=O)c2ccc(-c3ccccc3)cc2)OCc2cn(nn2)CCCC1=O`, the result was inactive. The same measure for `CN(C)CCCN(C(=O)CCOc1ccccc1)c1nc2c(F)cccc2s1`: “inactive”. Take `COc1cccc(C#Cc2ccc([C@@H]3[C@@H](C#N)N(C(=O)C4CCCC4)[C@@H]3CO)cc2)c1`: the call was inactive.

With `N#C[C@@H]1[C@H](c2ccc(C#Cc3ccc(F)cc3)cc2)[C@@H](CO)N1C(=O)Nc1ccc(F)cc1`, the outcome was inactive. The same measure for `COc1cccc(C#Cc2ccc([C@@H]3[C@@H](C#N)N(C(=O)C4CCCCC4)[C@H]3CO)cc2)c1`: “inactive”; for `C[C@H](CO)N1C[C@H](C)[C@@H](CN(C)Cc2ccc(-c3ccccc3)cc2)Oc2ccc(NS(=O)(=O)c3ccccc3)cc2CC1=O`: “inactive”.
